LASV entry inh = Lassa virus entry inhibition | Lassa virus pseudotype entry inhibition, cell reporter | Potency, µM (series often up to 37.9 µM), without a hit: top-dose activity change, negative = inhibition, most hits filed as inhibitors | hit rate 1.2% among 300,000; calls by dose curve; tested in HEK293 cells; note: potency is the fitted concentration of half-maximal effect; nearly all actives have a fitted effect of over 50% in size
VACV Venus inh = inhibitors of vaccinia virus (Venus reporter); Vaccinia virus Venus reporter expression, fluorescence; Potency, µM (doses to about 36.5 µM), without a hit: at the highest dose activity change, negative = inhibition, actives largely listed as inhibitors; hit rate 0.46% among 330,000; calls by dose curve; tested in A549 cells; note: potency is the fitted concentration of half-maximal effect; nearly all actives have a fitted effect of over 30% in size
HCMV inh = inhibitors of human cytomegalovirus. HFF cells, HCMV-luciferase reporter, 72 h; hits give low values. activity change, negative = inhibition, % at 57.5 µM. hit rate 4.5% among 410,000. AID 1259415; in the data active = activity change below about -60%; inconclusive = no clear call, values can overlap the other calls; inactive = above about -39%
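Two-dose cell screen: HFF monolayers treated with compounds and infected with luciferase-expressing HCMV at 1 PFU/cell, 72 h at 37C, then lysed for luciferase measurement.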
Marburg entry inh = inhibitors of Marburg virus binding or cell entry; Potency, µM (top dose mostly 37.8 µM), inactives show at the highest dose activity change, negative = inhibition, actives largely listed as inhibitors; hit rate 1.8% among 300,000; Marburg virus pseudotyped entry inhibition, cell reporter; AID 540276; calls by dose curve; tested in HEK293 cells; note: potency is the fitted concentration of half-maximal effect
FMDV antiviral = foot and mouth disease virus antiviral activity | hit rate 1.2% among 410,000 | FMDV antiviral cell-based qHTS | Potency, µM (series often up to 57.9 µM), without a hit: at the top dose activity change, negative = inhibition, actives largely listed as inhibitors | AID 1159524; calls by dose curve; tested in HEK293T cells; note: read-out not given here; potency is the fitted concentration of half-maximal effect; nearly all actives have a fitted effect of over 45% in size
Vaccinia mCherry = vaccinia inhibition (mCherry reporter) | Vaccinia virus mCherry reporter infection, fluorescence | Potency, µM (titrated, usually from 36.5 µM), inactives show top-dose activity change, negative = inhibition, most hits filed as inhibitors | hit rate 0.63% among 310,000 | AID 720579; calls by dose curve; tested in A549 cells; note: potency is the fitted concentration of half-maximal effect; nearly all actives have a fitted effect of over 35% in size
* = called active by the depositor; i = inactive; ? = inconclusive; / = not tested or not shown; [ ] = another dose, or the depositor's remark. Rows were chosen to be rich in hits. Some 6.5% of all compounds tested hit in one or more screens of this group. % is set by controls: 0 for no effect and ±100 for the full control effect.

SMILES	LASV entry inh	VACV Venus inh	HCMV inh	Marburg entry inh	FMDV antiviral	Vaccinia mCherry
O/C(=C\c1ccc2ccccc2n1)c1ccncc1	/	-20%	-101*	/	-6%	-5%
Cc1ccc(-c2nc(CS(=O)CC(=O)N3CCN(c4cccc(Cl)c4)CC3)c(C)o2)cc1 (stereo not given)	-2%[46.1 µM]	-22%	?	12%[46.1 µM]	-6%	-21%
CCOC(=O)c1ccc(N2C(=O)c3n[nH]c(C)c3C2c2cccnc2)cc1 (stereo not given)	-16%	2%	5	-8%	-8%	-3%
CCSc1nccc(-c2nn(-c3ccc(C)cc3)ccc2=O)n1	?	-28%	-5	?	?	?
CCC(Oc1ccc(F)cc1)C(=O)Nc1nc(-c2ccc(F)cc2)ns1 (stereo not given)	?	?	-98*	?	-19%	?
O=C1CCCC2[C@@H]3CCC[N@+]4([O-])CCC[C@H](CN12)C34 (stereo not given in full)	/	/	/	/	0%	/
C=C(C)CSc1cc(C)c(C#N)c2nc3ccccc3n12	?	-3%	-75*	?	?	i
Cc1cccc(-n2ncc3c2CCCC3NC(=O)Cc2c(C)noc2C)c1C (stereo not given)	/	/	?	/	-22%	/
Cc1cc(SCC(=O)c2ccc3c(c2)OCO3)nc2ccccc12	-3%	/	-28	23%	45%	/
COc1ccc(Nc2nc(N3CCOCC3)nc(N3CCOCC3)n2)c(OC)c1	/	/	2	/	-15%	/
O=C(N/N=C/c1ccco1)c1cc(-c2cccc(Br)c2)nc2ccccc12	?	-15%	-63*	?	-6%	?
COc1ccc(OC)c(Nc2ncnc3ccccc23)c1	12%	-14%	-23	?	16%	-8%
CN(CCOc1ccccc1)CC(=O)Nc1cccc(C#N)c1	2%	-4%	-65*	-18%[46.1 µM]	3%	-7%
C=CCCC1CN(Cc2ccc(OC)cc2)S(=O)(=O)c2c(cccc2N(C)S(=O)(=O)c2ccc(C)cc2)O1 (stereo not given)	/	/	-19	/	/	/
COc1cc(=O)n2c(c1C(=O)N(C)Cc1ccsc1)CCN(Cc1cnn(C)c1C)CC2	/	-7%	/	/	7%	i
Cn1c(N2CCN(S(=O)(=O)c3ccc(Cl)cc3)CC2)nc2ccccc21	-24%	-6%	-61*	-22%[46.1 µM]	?	-3%
CC(=O)N1CCc2c(sc3c2c(=O)n(CCc2ccccc2)c(=O)n3Cc2ccc(Cl)cc2)C1	/	-28%	-106*	?	?	?
COc1cccc(/C=C2\SC(=S)N(CCCC(=O)NC3=NCCS3)C2=O)c1	/	/	-29	/	-15%	/
C[C@@H](NC(=O)[C@@H]1[C@@H](CO)[C@@H]2Cn3c(cccc3=O)[C@@H]2N1C(=O)C1CC1)c1ccccc1	/	/	1	/	/	/
O=C(CC(c1ccccc1)c1cc(Br)ccc1O)NCCN1CCOCC1 (stereo not given)	-19%	-15%	71	?	-13%	-24%
C=CCN(c1ccccc1)S(=O)(=O)c1cccc(C(=O)Nc2ccc(N3CCOCC3)cc2)c1	?	?	?	?	22µM*	?
O=C1/C(=C/c2ccccc2)SC(=S)N1CCCC(=O)N1CCCCC1CCO (stereo not given)	/	/	-101*	/	?	/
CCOc1ccc(C(NC(C)=O)c2cc(Cl)c3cccnc3c2O)cc1 (stereo not given)	/	?	/	/	/	5µM*
Cc1ccc(NC(=O)N2CCc3c([nH]c4ccccc34)C2c2ccccc2F)c(Cl)c1 (stereo not given)	7.9µM*	-9%	-28	/	-10%	-12%
CCC1=Nc2cc(C(=O)NCCCOC)ccc2Sc2ccccc21	?	?	-76*	?	-2%	-30%
SMILES	LASV entry inh	VACV Venus inh	HCMV inh	Marburg entry inh	FMDV antiviral	Vaccinia mCherry
CC(OC(=O)CCc1cc(C(C)(C)C)c(O)c(C(C)(C)C)c1)C(=O)NC1CC1 (stereo not given)	?	-18%	-17	?	13%	13µM*
CC(=O)Nc1ccc(CN2CCn3c(nnc3C(=O)NCC3CC3)C2)cc1	/	/	3	/	/	/
COc1ccccc1-c1ccc(=O)n(CC(=O)NC2CCc3ccccc32)n1 (stereo not given)	0%[46.1 µM]	-12%	-87*	?	-9%	-14%
O=C1c2cccnc2C(=O)N1c1nc(-c2ccccc2)cs1	/	-13%	/	/	/	-24%
CC1(C)CC(=O)C2=C(C1)NC(Nc1nc3ccccc3o1)=NC2c1ccccc1Cl (stereo not given)	/	-10%	/	/	/	17%
Cc1ccc(S(=O)(=O)N2C=CC(=O)CC2c2cccs2)cc1 (stereo not given)	/	/	40	/	/	/
C=CCCC1CN(Cc2ccc(OC)cc2)S(=O)(=O)c2c(Oc3ccc(C(C)C)cc3)cccc2O1 (stereo not given)	/	/	-9	/	/	/
O=C(CSc1n[nH]c(=O)[nH]c1=O)c1ccccc1	-2%	?	-67*	4%	-16%	/
O=c1[nH]c(CSc2ccccn2)nc2c1oc1ccccc12	5.6µM*	11%	-23	?	-29%	-7%
COc1cc(OC)c2nc(-c3cc4c(c(OC)c3)OCCN(Cc3cn(C)nc3C)C4)cc(C)c2c1	/	-4%	/	/	-12%	-16%
Cc1cccc(C(=O)N2CCc3cc(CNC(=O)c4ccc(Br)o4)ccc32)c1	?	-27%	-67*	/	6%	-26%
Cc1cc(N2CCCCC2)n2ncc(-c3ccc(Cl)cc3)c2n1	?	/	-30	?	9%	/
CCCCNC(=O)c1cc2nc3c(c(C(F)(F)F)n2n1)CCc1ccccc1-3	14%	-19%	24	20%	10%	-7%
COc1cc(-c2cnc3c(NC=O)cc(-c4ccccc4Cl)cn23)cc(OC)c1OC	/	?	-77*	/	-23%	?
CCOC(=O)c1ccc2c(c1)N(Cc1cccc(C(F)(F)F)c1)C(=O)c1ccccc1S2(=O)=O	-26%[46.1 µM]	0%	-22	/	-15%	-7%
NC(Cc1ccc(C(F)(F)F)cc1)c1csc(Nc2ccc(C(=O)c3ccccc3)cc2)n1 (stereo not given)	/	?	-63*	/	-24%	?
CCc1ccccc1NC(=O)N1CC(CC)Oc2ccc(Cl)cc21 (stereo not given)	?	-2%	-61*	/	-17%	9%
O=S(=O)(NCc1ccc(Cl)c(Cl)c1)c1cc(Cl)ccc1N1CC[C@@H](O)C1	/	/	-25	/	/	/
COc1ccc(C(=O)N[C@H]2CC[C@@]34CCCN3C(=O)CCC[C@H]4[C@H]2Cc2ccccc2)cc1	/	/	-3	/	/	/
